Assay outcomes as filed in PubChem.
The sample as a whole holds a higher share of hits than the screen did.
RBX1-CUL1 inh = inhibitors of human ROC1-CUL1 ubiquitin ligase activity. in vitro K48 di-Ub FRET, acceptor:donor ratio, 45 min. inhibition, % at 10 µM. 0.6% of 140,000 active. AID 1347404, 2020; in the data active means inhibition above about 25%
Target sequence (P62877 whole entry, looked up): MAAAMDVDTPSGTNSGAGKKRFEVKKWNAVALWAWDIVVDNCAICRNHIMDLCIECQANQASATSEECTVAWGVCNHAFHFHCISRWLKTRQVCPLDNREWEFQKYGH
Target sequence (Q13616 whole entry, looked up): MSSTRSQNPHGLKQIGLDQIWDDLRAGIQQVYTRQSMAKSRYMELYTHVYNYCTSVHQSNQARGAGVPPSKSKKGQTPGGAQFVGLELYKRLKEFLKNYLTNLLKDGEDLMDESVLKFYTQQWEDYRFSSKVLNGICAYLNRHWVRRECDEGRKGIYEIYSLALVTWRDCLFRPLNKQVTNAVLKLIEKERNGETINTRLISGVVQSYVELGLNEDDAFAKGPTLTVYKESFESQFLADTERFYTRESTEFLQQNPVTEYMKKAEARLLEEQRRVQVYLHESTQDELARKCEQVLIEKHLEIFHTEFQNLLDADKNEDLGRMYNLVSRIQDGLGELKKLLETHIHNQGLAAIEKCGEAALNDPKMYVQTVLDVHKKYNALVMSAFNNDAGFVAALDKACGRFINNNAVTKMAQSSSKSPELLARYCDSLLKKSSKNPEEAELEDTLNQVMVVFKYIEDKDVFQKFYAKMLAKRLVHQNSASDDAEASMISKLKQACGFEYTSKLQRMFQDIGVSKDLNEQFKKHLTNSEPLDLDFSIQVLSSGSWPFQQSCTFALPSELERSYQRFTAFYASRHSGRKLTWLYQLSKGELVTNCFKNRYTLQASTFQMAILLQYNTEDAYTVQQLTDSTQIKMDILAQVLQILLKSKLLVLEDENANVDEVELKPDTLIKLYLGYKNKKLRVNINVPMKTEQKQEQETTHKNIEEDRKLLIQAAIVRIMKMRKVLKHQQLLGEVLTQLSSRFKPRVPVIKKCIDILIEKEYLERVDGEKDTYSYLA
* hit, by the source's call.

SMILES	RBX1-CUL1 inh
Cc1ccc(N2NC(=O)/C(=C/c3ccc(-c4ccc(S(=O)(=O)Nc5nccs5)cc4)o3)C2=O)cc1	72*
COc1cccc(Sc2ccccc2CNCCN(C)C)c1	9
O=C1NC(=S)NC(=O)C1=Cc1ccc(-c2ccccc2Cl)o1	1
CC1=NN(c2ccccc2)C(=O)/C1=C/c1cccc(OC2CSC2)c1	32*
COc1ccc(C2C3=C(N=c4s/c(=C/c5cccc(OC)c5O)c(=O)n42)c2ccccc2CC3)cc1 (stereo not given)	-9
O=C(O)CN1C(=O)/C(=C\c2ccccc2Sc2ccc(Cl)cc2)SC1=S	103*
COc1cc(/C=C2/SC(=O)N(Cc3ccc(F)cc3)C2=O)cc(I)c1OCC(=O)O	98*
COCN1CCN=C1CC(O)(c1ccccc1)c1ccccc1	-4
CCOC(=O)c1ccc(N2C(=O)c3ccc(C(=O)Nc4ccc(O)cc4C(=O)O)cc3C2=O)cc1	69*
O=C1NN(c2ccccc2)C(=O)/C1=C/c1cc(Cl)cc(Cl)c1OCCCOc1ccc(Cl)cc1	11
O=C1S/C(=C\c2ccccc2)C(=O)N1Cc1ccc(F)cc1	5
Cc1ccc(NC(=O)c2cccc3c2C(=O)c2ccccc2-3)cc1	2
COc1ccccc1CN1C(=O)O[C@@H]2CN(C(=O)NCc3ccccc3)C[C@@H]21	-4
COc1ccccc1C1CC(c2ccccc2)=NN1c1ccccc1 (stereo not given)	-5
Cc1ccsc1[C@@H]1C[C@H]2CN(Cc3cccnc3)C(=O)[C@]23CCCN13	-5
COc1ccccc1C(=O)N1CCN(Cc2cccc(Cl)c2)CC1	1
CCc1ccc2oc(-c3cc(N=Cc4c(O)c(OC)cc(Br)c4Br)ccc3O)nc2c1	18
CN(Cc1cccc(OCC(O)CN2CCOCC2)c1)C1CCOCC1 (stereo not given)	3
O=C(Cn1c(O)c(C=C2C=Nc3ccccc32)sc1=O)N1CCOCC1	3
COc1cc(/C=C2\SC(=S)N(c3cccc(C(F)(F)F)c3)C2=O)ccc1OCC(=O)O	-2
CCOc1cc(C(c2c(C)[nH][nH]c2=O)c2c(C)[nH][nH]c2=O)ccc1OCc1cccc2ccccc12	45*
Cc1ccc(N2C(=O)/C(=C/c3ccc(-c4ccc(C(=O)O)cc4)o3)C(=O)N(c3ccccc3)C2=S)cc1C	5
Cc1cccc(NC(=O)Cc2noc3c(C)cccc23)c1	13
COCC(C)NC(=O)c1cc(-c2ccccc2Cl)on1 (stereo not given)	2
CC(C)Oc1ccccc1NC(=O)Cc1ccccc1	20
SMILES	RBX1-CUL1 inh
Cc1cccc(C)c1NS(=O)(=O)c1ccc2c(c1)[C@H]1C=CC[C@H]1[C@@H](c1ccc(Cl)cc1)N2	8
COc1cc(CNC(C)(C)C)ccc1OCC(O)CN1CCCC1 (stereo not given)	99*
Cc1ccc(Cn2nnc3c2C(=O)c2ccccc2C3=O)cc1	65*
O=C(/C=C/c1c(Cl)cccc1Cl)Nc1ncccn1	-3
Cc1ccc(-n2c(-c3ccncc3)n[nH]c2=S)cc1	7
Fc1nc(F)c(F)c(Oc2ccccc2Oc2c(F)c(F)nc(F)c2F)c1F	4
CC(=NCc1ccc(Cl)cc1)C1C(=O)c2ccccc2C1=O	-2
COc1ccc(Cl)cc1/C=C1\C(=O)NC(=S)N(c2ccc(C)cc2C)C1=O	1
Cc1cccc(OCC(=O)NNC(=O)CCCCC(=O)NNC(=O)COc2cccc(C)c2)c1	2
COCCn1c(=O)c2c(nc3n(-c4ccc(C)cc4)c(C)cn23)n(C)c1=O	7
O=C(c1ccc(Cl)s1)N1CCN(C2CCCCC2)CC1	72*
O=C(Nc1ccccc1Br)c1ccccc1NC(=O)C(O)(c1ccccc1)c1ccccc1	10
CN1C(=O)C(C(=O)/C=C/c2ccccc2)C(=O)N(C)C1=O	0
CC(C)(C)C(=O)N1CCN(c2ccnc3cc(Cl)ccc23)CC1	7
O=C(COC(=O)c1ccc2c(c1)C(=O)N(c1ccc(O)cc1)C2=O)c1ccccc1	-5
CC(C)NC(=O)c1cccc(OCc2ccccc2)c1	10
COCCN1C(=O)C(Cc2ccc(-c3cccc(C(=O)O)c3)o2)=NC1=S	35*
Cc1cnc(SCCN2CCOCC2)nc1C1CCCN(C(=O)[C@@H]2CSC(=O)N2)C1 (stereo not given in full)	-12
COCCn1c(CN(C)CCc2ccccc2)cnc1S(=O)(=O)CC1CC1	2
CCC(C)N1C(=O)N(c2ccc(Cl)c(Cl)c2)C(n2oc(=O)n(-c3ccc(Cl)c(Cl)c3)c2=O)C1(C)C (stereo not given)	2
CC1=NN(c2ccccc2)C(=O)/C1=C\c1ccc(C(C)(C)C)cc1	40*
CCc1nn(-c2ccccc2)c2nc(-c3cccnc3)c3cc(OC)c(OC)cc3c12	5
C=CCn1c(CNc2cccc3ccccc23)nnc1SCC(=O)N/N=C/c1ccc(OC)cc1OC	7
Cc1ccc(N2NC(=O)/C(=C/c3ccc4c(c3)n(C)c(=O)n4C)C2=O)cc1Cl	8
CCN1CCN(C2(C(=O)N(C)Cc3nccs3)Cc3ccccc3C2)CC1	7
SMILES	RBX1-CUL1 inh
Cc1cccn2c(=O)c3cc(C(=O)NCc4ccco4)n(C)c3nc12	7
COc1cc(C=C2C(=O)NC(=S)NC2=O)c(Cl)cc1O	1
Cc1c(Cl)cccc1N1C(=O)/C(=C/c2cn(CC(=O)O)c3ccccc23)C(=O)NC1=S	81*
CCCN1C(=O)C(C#N)=C(C)/C(=C\c2ccc(-c3ccccc3)o2)C1=O	8
CC(NC(=O)c1cc(CN2CCOCC2)on1)c1ccc(Cl)cc1 (stereo not given)	5
COc1cccc(NC(=O)C2CC(=O)N(C(C)c3ccccc3)C2)c1 (stereo not given)	3
C[n+]1c2cc3ccccc3cc2n2nc3c(cc21)c1cccc2cccc3c21	97*
CC(=O)Oc1ccc(-n2c(C)cc(/C=C3\C(=O)N(c4ccccc4)N=C3C)c2C)cc1	4
CC1=NC(=S)NC(c2cccc(Br)c2)C1C(=O)Nc1cccc(C)c1C (stereo not given)	9
CC(C)N1CCNC(=O)C1CC(=O)N(C)Cc1ccccn1 (stereo not given)	4
Cc1ccc2cc(C3=C/C(=C/c4ccc(N5CCOCC5)o4)C(=O)O3)ccc2c1	96*
O=C1C=CC(Br)=CC(C(=O)/C=C/c2ccc(F)cc2)C1=O (stereo not given)	11
O=C(O)CN1C(=O)/C(=C2\SC(=S)N(C(Cc3ccccc3)C(=O)O)C2=O)c2ccccc21 (stereo not given)	4
Cc1c(C(=O)O)c2c(n1Cc1ccccc1)C(=O)c1ccc(Br)cc1-2	5
O=C1NC(=S)N(c2ccccc2)C(=O)/C1=C/c1ccc(Sc2ccc(Cl)cc2)s1	33*
CC1=NN(c2ccccc2)C(=O)/C1=C\C1=Nc2ccccc2C1	11
CC(=O)Nc1ccc(NC(=O)CCC2CCCC2)cc1	-3
COc1ccc(-c2[nH]nc3c2C(c2ccoc2)C(C#N)C(=N)O3)cc1 (stereo not given)	-7
O=C(NC1CCCCC1)c1ccc(N2CCCCC2)cc1	20
O=C(CCC1CCCN(C(=O)c2cc3ccccc3oc2=O)C1)N1CCCC1 (stereo not given)	13
CCOc1ccccc1/C=C1\SC(=S)N(CC(=O)O)C1=O	4
CC(=O)Nc1ccc(C2Sc3ccccc3N=C3c4ccccc4C(=O)C32)cc1 (stereo not given)	-6
CSC1=NC(=O)C(C(c2ccccc2Cl)C2C(=O)N=C(SC)NC2=O)C(=O)N1 (stereo not given)	-7
O=C1Nc2c(cc([N+](=O)[O-])cc2[N+](=O)[O-])C(=O)C1(Cl)Cl	21
CC1(C)COC2(NC1=O)c1ccccc1-c1ccccc12	10
Cc1cccc(OCC(=O)Nc2ccc(N3CCN(Cc4ccccc4)CC3)cc2)c1	3
